Reference: PubChem BioAssay AID1159580 (chemical genetic matrix, 2015)
Where “and” joins values, the source holds several entries; their conditions need not be identical. Equal entries are not always repeated. The campaign covered roughly 5,500 compounds. About 2,000 (36%) were called active. Another 18% or so got no clear call; they are omitted. No stated cut-off is given here; in the data, active means normalized growth mostly below about 0.91 (no sharp cut-off); inconclusive means no clear call, values can overlap the other calls; inactive means mostly above about 0.92. The list shows a part of the results. Some compounds were tested as several samples or in several runs, with calls that do not always agree.

Assay: chemical genetic growth profiling, strain panel (AID 1159580);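 further: tested at 20 µM; growth read once vehicle control cultures reached saturation at 30 °C; 1 = growth at the plate median or of vehicle wells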
Details: S. cerevisiae deletion strains, growth OD

Measured: normalized growth

CCN(CC)CCCC(C)Nc1c2ccc(Cl)cc2nc2ccc(OC)cc12 (stereo unspecified)
active: locus YAL021C, strain ccr4, stronger effect = lower value 0.906 | locus YBR009C, strain hhf1, stronger effect = lower value 0.894 | locus YBR229C, strain ROT2, stronger effect = lower value 0.87 | locus YCL016C, strain dcc1, stronger effect = lower value 0.844 | locus YCL029C, strain bik1, stronger effect = lower value 0.479 | locus YCL061C, strain MRC1 (second series), stronger effect = lower value 0.917 | locus YDL035C, strain GPR1, stronger effect = lower value 0.627 | locus YDL074C, strain BRE1, stronger effect = lower value 0.511 | locus YDL101C, strain DUN1, stronger effect = lower value 0.728 | locus YDL134C, strain PPH21, stronger effect = lower value 0.771 | locus YDL192W, strain arf1, stronger effect = lower value 0.669 | locus YDR101C, strain arx1, stronger effect = lower value 0.413 | locus YDR162C, strain NBP2, stronger effect = lower value 0.802 | locus YDR318W, strain mcm21, stronger effect = lower value 0.618 | locus YDR363W, strain ESC2, stronger effect = lower value 0.715 | locus YDR388W, stronger effect = lower value 0.695 | locus YDR392W, strain spt3, stronger effect = lower value 0.717 | locus YDR502C, strain sam2, stronger effect = lower value 0.708 | locus YEL061C, strain CIN8, stronger effect = lower value 0.907 | locus YER167W, strain BCK2, stronger effect = lower value 0.641 | locus YGL078C, strain dbp3, stronger effect = lower value 0.817 | locus YGL086W, strain mad1, stronger effect = lower value 0.74 | locus YGL248W, strain PDE1, stronger effect = lower value 0.735 | locus YGR078C, strain PAC10, stronger effect = lower value 0.818 | locus YGR135W, strain pre9, stronger effect = lower value 0.739 | locus YGR229C, strain SMI1, stronger effect = lower value 0.754 | locus YGR252W, strain gcn5, stronger effect = lower value 0.643 | locus YHR013C, strain ard1, stronger effect = lower value 0.844 | locus YHR030C, strain SLT2, stronger effect = lower value 0.911 and 0.737 | locus YHR079C, strain IRE1 (second series), stronger effect = lower value 0.49 | locus YHR079C, strain IRE1, stronger effect = lower value 0.761 | locus YHR094C, strain hxt1, stronger effect = lower value 0.796 | locus YHR129C, strain ARP1, stronger effect = lower value 0.809 | locus YHR200W, strain rpn10, stronger effect = lower value 0.786 | locus YIL066C, strain RNR3, stronger effect = lower value 0.798 | locus YIL125W, strain kgd1, stronger effect = lower value 0.899 | locus YIR030C, strain dcg1, stronger effect = lower value 0.768 | locus YJL095W, strain BCK1, stronger effect = lower value 0.622 and 0.668 | locus YJL164C, strain tpk1, stronger effect = lower value 0.911 | locus YJL187C, strain SWE1 (second series), stronger effect = lower value 0.453 | locus YJR043C, strain POL32, stronger effect = lower value 0.79 | locus YJR066W, strain TOR1, stronger effect = lower value 0.558
inactive: locus YAL013W, strain DEP1, stronger effect = lower value 0.992 | locus YAL026C, strain drs2, stronger effect = lower value 0.994 | locus YAL030W, strain snc1, stronger effect = lower value 1.02 | locus YAL040C, strain CLN3, stronger effect = lower value 0.972 | locus YBL061C, strain skt5, stronger effect = lower value 1.03 | locus YBR021W, strain FUR4, stronger effect = lower value 0.89 | locus YBR023C, strain chs3, stronger effect = lower value 0.984 | locus YBR171W, strain sec66, stronger effect = lower value 1.05 | locus YBR231C, strain swc5, stronger effect = lower value 0.978 | locus YBR279W, strain paf1, stronger effect = lower value 0.966 | locus YCL011C, strain gbp2, stronger effect = lower value 0.965 | locus YCL061C, strain MRC1, stronger effect = lower value 1.01 | locus YCL069W, strain vba3, stronger effect = lower value 1.01 | locus YCR088W, strain abp1, stronger effect = lower value 1.03 | locus YDL005C, strain med2, stronger effect = lower value 1.01 | locus YDL040C, strain nat1, stronger effect = lower value 1.03 | locus YDL185W, strain tfp1, stronger effect = lower value 1.01 | locus YDR001C, strain nth1, stronger effect = lower value 1.04 | locus YDR069C, strain doa4, stronger effect = lower value 0.989 | locus YDR137W, strain rgp1, stronger effect = lower value 1.04 | locus YDR159W, strain sac3, stronger effect = lower value 1.08 | locus YDR195W, strain ref2 1.06 | locus YDR297W, strain sur2, stronger effect = lower value 1 | locus YDR334W, strain swr1, stronger effect = lower value 1.02 | locus YDR335W, strain msn5, stronger effect = lower value 1.02 | locus YEL003W, strain gim4, stronger effect = lower value 1.01 | locus YEL037C, strain rad23, stronger effect = lower value 0.992 | locus YEL061C, strain CIN8 (second series), stronger effect = lower value 1.03 | locus YER002W, strain NOP16, stronger effect = lower value 1 | locus YER015W, strain faa2, stronger effect = lower value 1.01 | locus YER016W, strain bim1, stronger effect = lower value 1.02 | locus YER110C, stronger effect = lower value 0.908 | locus YER111C, strain swi4, stronger effect = lower value 1.02 | locus YER155C, strain BEM2 (second series), stronger effect = lower value 0.943 | locus YER155C, strain BEM2, stronger effect = lower value 0.997 | locus YFR010W, strain ubp6, stronger effect = lower value 0.988 | locus YGL167C, strain pmr1, stronger effect = lower value 1.03 | locus YGL173C, strain kem1, stronger effect = lower value 0.997 | locus YGL227W, strain vid30, stronger effect = lower value 1.03 | locus YGL240W, strain doc1, stronger effect = lower value 1 | locus YGL253W, strain hxk2, stronger effect = lower value 0.975 | locus YHR027C, strain rpn1, stronger effect = lower value 1.03 | locus YHR142W, strain chs7, stronger effect = lower value 0.947 | locus YIL073C, strain SPO22, stronger effect = lower value 0.69 | locus YJL092W, strain hpr5, stronger effect = lower value 1.02 | locus YJL095W, strain BCK1 (second series), stronger effect = lower value 1.03 | locus YJL115W, strain asf1, stronger effect = lower value 1.03 | locus YJL129C, strain trk1, stronger effect = lower value 1.02 | locus YJL134W, strain LCB3, stronger effect = lower value 1.01 | locus YJL154C, strain vps35, stronger effect = lower value 1.04 | locus YJL166W, strain qcr8, stronger effect = lower value 0.942 | locus YJL168C, strain set2, stronger effect = lower value 1.02 | locus YJL187C, strain SWE1, stronger effect = lower value 1.01
0.945 (inactive) and 0.826 (active): locus YDR150W, strain NUM1, stronger effect = lower value
